Here are results for 7 sequences from publication PMC7862700, “An all-to-all approach to the identification of sequence-specific readers for epigenetic DNA modifications on cytosine”.

Experiment in all cases: DAPPL (digital affinity profiling via proximity ligation, sequencing); 10 mM Tris-HCl pH 7.5, 50 mM NaCl, 1 mM DTT, 4% glycerol, room temperature, 30 min; GST-TFs on glutathione beads, 16-mer random dsDNA library, 0.1% formaldehyde crosslink after washing; high values mean tight binding
The target of one assay is T1, FEV (Homo sapiens, UniProt Q99581 1-238).
T1 sequence: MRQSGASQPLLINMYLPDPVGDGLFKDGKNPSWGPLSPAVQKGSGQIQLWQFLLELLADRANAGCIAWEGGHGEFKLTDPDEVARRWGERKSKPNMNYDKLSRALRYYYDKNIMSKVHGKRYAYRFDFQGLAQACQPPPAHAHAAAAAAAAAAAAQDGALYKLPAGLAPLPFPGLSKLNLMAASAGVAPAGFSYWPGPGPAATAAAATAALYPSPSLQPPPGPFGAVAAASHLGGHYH
The following applies: protein: recombinant; tags: N-terminal GST; dsDNA, one strand shown. In outline: (§1)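 Binding signal is each hexamer's read frequency for a factor divided by its frequency in the tag-only sample. The factors were GST-fused human transcription factors from yeast, captured on glutathione beads, DNA-barcoded and pooled with that sample. Pools were incubated with 200 nmole of a random double-stranded 16-mer DNA library in Tris/NaCl/DTT/glycerol buffer at room temperature for 30 min, then washed, crosslinked with 0.1% formaldehyde, proximity-ligated with BsaI/T4 ligase (1 h, 37 °C), PCR-amplified and sequenced on an Illumina NextSeq500.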

The next assay has as its target ETV5 (Homo sapiens, UniProt P41161 1-510). The following applies: protein: recombinant; tags: N-terminal GST; dsDNA, one strand shown. The method, boiled down: as §1
The target of another assay is HSF1 (Homo sapiens, UniProt Q00613 1-529). Conditions: protein: recombinant; tags: N-terminal GST; chain copies: 3; dsDNA, one strand shown. In outline: as §1
The target in the next assay is T2, SPIC (Homo sapiens, UniProt Q8N5J4 1-248).
T2 sequence: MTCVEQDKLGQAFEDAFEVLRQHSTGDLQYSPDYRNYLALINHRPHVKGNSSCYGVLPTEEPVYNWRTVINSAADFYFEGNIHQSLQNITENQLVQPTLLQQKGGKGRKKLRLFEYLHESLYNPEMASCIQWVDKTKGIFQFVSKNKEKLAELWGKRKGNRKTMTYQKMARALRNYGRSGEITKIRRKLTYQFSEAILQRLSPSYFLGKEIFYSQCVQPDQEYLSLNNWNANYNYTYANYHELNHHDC
The following applies: protein: recombinant; tags: N-terminal GST; dsDNA, one strand shown. In outline: as §1

A further assay deals with ELF4 (Homo sapiens, UniProt Q99607 1-663). The following applies: protein: recombinant; tags: N-terminal GST; dsDNA, one strand shown. The method, boiled down: as §1
The target of another assay is T3, ELK4 (Homo sapiens, UniProt P28324-2 1-405).
T3 sequence: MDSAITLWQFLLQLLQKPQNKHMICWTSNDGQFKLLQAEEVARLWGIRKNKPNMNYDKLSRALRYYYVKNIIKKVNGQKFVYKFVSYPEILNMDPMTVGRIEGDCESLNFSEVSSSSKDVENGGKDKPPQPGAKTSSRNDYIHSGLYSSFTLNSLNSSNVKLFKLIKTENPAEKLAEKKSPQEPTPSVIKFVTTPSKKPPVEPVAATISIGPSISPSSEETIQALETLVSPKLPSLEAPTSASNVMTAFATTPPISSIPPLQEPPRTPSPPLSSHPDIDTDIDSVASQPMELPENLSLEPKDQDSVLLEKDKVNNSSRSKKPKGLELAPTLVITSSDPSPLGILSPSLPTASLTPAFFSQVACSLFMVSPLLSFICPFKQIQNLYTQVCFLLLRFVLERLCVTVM
Conditions: protein: recombinant; tags: N-terminal GST; dsDNA, one strand shown. In outline: as §1

The target of another assay is T4, ETV2 (Homo sapiens, UniProt O00321 1-342).
T4 sequence: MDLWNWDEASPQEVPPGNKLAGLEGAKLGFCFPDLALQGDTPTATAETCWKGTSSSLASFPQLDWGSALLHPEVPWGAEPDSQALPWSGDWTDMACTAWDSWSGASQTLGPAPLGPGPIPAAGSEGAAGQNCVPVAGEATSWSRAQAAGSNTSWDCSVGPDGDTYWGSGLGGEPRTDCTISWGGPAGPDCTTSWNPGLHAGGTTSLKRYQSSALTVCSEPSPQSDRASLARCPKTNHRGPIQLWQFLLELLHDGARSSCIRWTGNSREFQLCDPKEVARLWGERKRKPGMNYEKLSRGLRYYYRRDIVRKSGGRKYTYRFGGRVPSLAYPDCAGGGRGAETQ
The following applies: protein: recombinant; tags: N-terminal GST; dsDNA, one strand shown. The method, boiled down:
as §1

The next assay deals with T5, ELF3 (Homo sapiens, UniProt P78545 1-371).
T5 sequence: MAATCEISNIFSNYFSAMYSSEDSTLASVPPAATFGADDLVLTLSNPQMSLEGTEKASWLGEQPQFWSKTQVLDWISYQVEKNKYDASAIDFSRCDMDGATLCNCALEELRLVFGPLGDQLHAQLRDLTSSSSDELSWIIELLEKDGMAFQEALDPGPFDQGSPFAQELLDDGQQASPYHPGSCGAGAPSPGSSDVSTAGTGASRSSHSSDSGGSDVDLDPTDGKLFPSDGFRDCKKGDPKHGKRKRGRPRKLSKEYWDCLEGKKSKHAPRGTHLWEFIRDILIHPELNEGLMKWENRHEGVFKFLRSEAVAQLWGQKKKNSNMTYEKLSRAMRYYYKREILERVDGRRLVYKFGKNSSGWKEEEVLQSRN
The following applies: protein: recombinant; tags: N-terminal GST; dsDNA, one strand shown. In outline:
as §1

The next assay has as its target CRX (Homo sapiens, UniProt O43186 1-299). The following applies: protein: recombinant; tags: N-terminal GST; dsDNA, one strand shown. The method, boiled down: as §1
The next assay concerns the target ETV1 (Homo sapiens, UniProt P50549 1-477). The following applies: protein: recombinant; tags: N-terminal GST; dsDNA, one strand shown. The method, boiled down: as §1

Chain of CRX (O43186 whole entry): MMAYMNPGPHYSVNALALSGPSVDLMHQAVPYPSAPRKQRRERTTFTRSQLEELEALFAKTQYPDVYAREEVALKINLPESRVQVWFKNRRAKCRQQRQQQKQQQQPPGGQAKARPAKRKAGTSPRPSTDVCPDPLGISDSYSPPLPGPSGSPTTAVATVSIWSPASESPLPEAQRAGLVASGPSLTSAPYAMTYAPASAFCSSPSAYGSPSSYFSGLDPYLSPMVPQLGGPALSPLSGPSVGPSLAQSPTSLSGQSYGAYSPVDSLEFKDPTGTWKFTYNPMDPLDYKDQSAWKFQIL
Chain of ETV5 (P41161 whole entry): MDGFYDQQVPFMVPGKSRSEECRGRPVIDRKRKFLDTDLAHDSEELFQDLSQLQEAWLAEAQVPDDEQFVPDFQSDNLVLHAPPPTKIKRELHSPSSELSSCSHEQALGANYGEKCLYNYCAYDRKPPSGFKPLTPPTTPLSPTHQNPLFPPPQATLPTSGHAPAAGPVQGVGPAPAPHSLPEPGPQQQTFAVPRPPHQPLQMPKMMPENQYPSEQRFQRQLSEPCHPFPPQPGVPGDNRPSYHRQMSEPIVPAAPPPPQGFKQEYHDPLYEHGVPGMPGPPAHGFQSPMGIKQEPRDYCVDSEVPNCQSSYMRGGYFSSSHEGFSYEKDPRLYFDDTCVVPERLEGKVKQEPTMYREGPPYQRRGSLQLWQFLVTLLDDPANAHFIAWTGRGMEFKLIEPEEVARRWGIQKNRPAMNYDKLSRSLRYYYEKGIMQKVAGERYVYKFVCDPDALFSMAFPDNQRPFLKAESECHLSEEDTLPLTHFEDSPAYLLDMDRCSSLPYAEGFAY
Chain of ELF4 (Q99607 whole entry): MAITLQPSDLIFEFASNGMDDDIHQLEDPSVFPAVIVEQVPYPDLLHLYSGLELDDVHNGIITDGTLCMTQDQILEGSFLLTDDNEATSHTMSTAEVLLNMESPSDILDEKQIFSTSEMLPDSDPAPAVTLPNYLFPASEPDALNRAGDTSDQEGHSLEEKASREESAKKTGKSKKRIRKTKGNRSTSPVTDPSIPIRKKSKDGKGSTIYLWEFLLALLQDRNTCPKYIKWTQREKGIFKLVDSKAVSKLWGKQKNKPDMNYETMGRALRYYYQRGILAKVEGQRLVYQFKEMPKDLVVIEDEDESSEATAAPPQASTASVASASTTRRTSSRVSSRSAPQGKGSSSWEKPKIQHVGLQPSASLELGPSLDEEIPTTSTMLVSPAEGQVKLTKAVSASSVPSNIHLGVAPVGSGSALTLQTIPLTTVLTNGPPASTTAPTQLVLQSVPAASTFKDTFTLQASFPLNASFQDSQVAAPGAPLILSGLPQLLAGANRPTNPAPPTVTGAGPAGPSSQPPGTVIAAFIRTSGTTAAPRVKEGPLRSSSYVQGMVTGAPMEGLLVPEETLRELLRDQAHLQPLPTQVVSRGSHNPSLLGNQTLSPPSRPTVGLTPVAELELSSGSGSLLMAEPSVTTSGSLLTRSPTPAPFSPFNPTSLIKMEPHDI
Chain of ETV1 (P50549 whole entry): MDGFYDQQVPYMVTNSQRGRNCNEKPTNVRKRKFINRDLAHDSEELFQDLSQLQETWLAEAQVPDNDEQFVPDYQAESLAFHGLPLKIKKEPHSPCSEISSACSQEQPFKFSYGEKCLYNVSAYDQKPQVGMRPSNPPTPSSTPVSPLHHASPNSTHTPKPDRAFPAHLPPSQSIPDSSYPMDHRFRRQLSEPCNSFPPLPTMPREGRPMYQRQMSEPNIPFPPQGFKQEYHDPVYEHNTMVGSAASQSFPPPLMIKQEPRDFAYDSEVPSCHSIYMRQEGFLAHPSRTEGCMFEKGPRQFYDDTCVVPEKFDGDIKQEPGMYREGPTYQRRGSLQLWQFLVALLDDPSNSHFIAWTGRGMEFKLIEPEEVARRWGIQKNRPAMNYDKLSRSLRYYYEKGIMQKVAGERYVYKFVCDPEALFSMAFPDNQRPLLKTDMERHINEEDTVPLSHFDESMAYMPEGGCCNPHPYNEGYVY
Chain of HSF1 (Q00613 whole entry): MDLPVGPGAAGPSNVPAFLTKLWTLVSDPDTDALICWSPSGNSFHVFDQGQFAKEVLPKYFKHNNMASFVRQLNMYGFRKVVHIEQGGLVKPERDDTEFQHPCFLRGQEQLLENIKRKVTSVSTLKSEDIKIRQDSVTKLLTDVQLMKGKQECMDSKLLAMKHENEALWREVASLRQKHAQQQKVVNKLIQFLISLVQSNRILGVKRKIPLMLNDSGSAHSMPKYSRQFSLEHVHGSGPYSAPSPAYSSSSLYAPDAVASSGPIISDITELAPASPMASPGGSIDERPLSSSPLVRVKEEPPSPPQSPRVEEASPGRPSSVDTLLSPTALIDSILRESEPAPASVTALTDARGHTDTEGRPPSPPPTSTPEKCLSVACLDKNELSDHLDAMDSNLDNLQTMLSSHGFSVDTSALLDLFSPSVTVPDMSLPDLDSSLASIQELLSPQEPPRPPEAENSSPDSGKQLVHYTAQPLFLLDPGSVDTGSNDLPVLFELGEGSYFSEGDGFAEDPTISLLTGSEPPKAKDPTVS

Regarding ATTCAT, the binding signal with FEV is 1.11 fold enrichment (6-mer frequency, TF over GST control); in the assay with ETV5 it was 1.21 fold enrichment (6-mer frequency, TF over GST control); with HSF1 it was 1.12 fold enrichment (6-mer frequency, TF over GST control); with SPIC, 1.24 fold enrichment (6-mer frequency, TF over GST control); with ELF4, 1.17 fold enrichment (6-mer frequency, TF over GST control); with ELK4, 1.18 fold enrichment (6-mer frequency, TF over GST control). Also, the binding signal with ETV2 was 1.15 fold enrichment (6-mer frequency, TF over GST control); with ELF3, 1.22 fold enrichment (6-mer frequency, TF over GST control); with CRX it was 1.16 fold enrichment (6-mer frequency, TF over GST control); with ETV1, 1.18 fold enrichment (6-mer frequency, TF over GST control).
As to TATGAA, the binding signal with FEV is 1.14 fold enrichment (6-mer frequency, TF over GST control); in the assay with ETV5 it was 1.12 fold enrichment (6-mer frequency, TF over GST control); with HSF1 it was 1.21 fold enrichment (6-mer frequency, TF over GST control); in the assay with SPIC, 1.4 fold enrichment (6-mer frequency, TF over GST control); in the assay with ELF4 it was 1.26 fold enrichment (6-mer frequency, TF over GST control); with ELK4 it was 1.13 fold enrichment (6-mer frequency, TF over GST control). The binding signal with ETV2 is 1.17 fold enrichment (6-mer frequency, TF over GST control); with ELF3 it was 1.29 fold enrichment (6-mer frequency, TF over GST control); in the assay with CRX it was 1.25 fold enrichment (6-mer frequency, TF over GST control); with ETV1, 1.14 fold enrichment (6-mer frequency, TF over GST control).
Turning to TCCCTC, the binding signal with FEV is 1.56 fold enrichment (6-mer frequency, TF over GST control); with ETV5 it was 1.43 fold enrichment (6-mer frequency, TF over GST control); with HSF1, 1.38 fold enrichment (6-mer frequency, TF over GST control); with SPIC, 1.35 fold enrichment (6-mer frequency, TF over GST control); in the assay with ELF4 it was 1.7 fold enrichment (6-mer frequency, TF over GST control); with ELK4 it was 1.78 fold enrichment (6-mer frequency, TF over GST control). In addition, the binding signal is 1.43 fold enrichment (6-mer frequency, TF over GST control) with ETV2; 1.43 fold enrichment (6-mer frequency, TF over GST control) with ELF3; 1.41 fold enrichment (6-mer frequency, TF over GST control) with CRX; 1.43 fold enrichment (6-mer frequency, TF over GST control) in the assay with ETV1.
In the case of TGATCT, the binding signal in the assay with FEV is 1.12 fold enrichment (6-mer frequency, TF over GST control); in the assay with ETV5 it was 1.21 fold enrichment (6-mer frequency, TF over GST control); in the assay with HSF1, 1.66 fold enrichment (6-mer frequency, TF over GST control); with SPIC, 1.19 fold enrichment (6-mer frequency, TF over GST control); with ELF4 it was 1.16 fold enrichment (6-mer frequency, TF over GST control); with ELK4 it was 1.37 fold enrichment (6-mer frequency, TF over GST control). In addition, the binding signal in the assay with ETV2 is 1.21 fold enrichment (6-mer frequency, TF over GST control); in the assay with ELF3, 1.25 fold enrichment (6-mer frequency, TF over GST control); in the assay with CRX, 1.86 fold enrichment (6-mer frequency, TF over GST control); with ETV1, 1.2 fold enrichment (6-mer frequency, TF over GST control).
Consider TTACAA, for which the binding signal was 1.12 fold enrichment (6-mer frequency, TF over GST control) with FEV; 1.1 fold enrichment (6-mer frequency, TF over GST control) in the assay with ETV5; 1.31 fold enrichment (6-mer frequency, TF over GST control) with HSF1; 1.12 fold enrichment (6-mer frequency, TF over GST control) with SPIC; 1.12 fold enrichment (6-mer frequency, TF over GST control) in the assay with ELF4; 1.24 fold enrichment (6-mer frequency, TF over GST control) with ELK4. The binding signal with ETV2 was 1.09 fold enrichment (6-mer frequency, TF over GST control); with ELF3, 1.22 fold enrichment (6-mer frequency, TF over GST control); with CRX it was 1.77 fold enrichment (6-mer frequency, TF over GST control); with ETV1 it was 1.18 fold enrichment (6-mer frequency, TF over GST control).
GCTTTG: the binding signal is 1.08 fold enrichment (6-mer frequency, TF over GST control) with FEV; 1.11 fold enrichment (6-mer frequency, TF over GST control) with ETV5; 1.23 fold enrichment (6-mer frequency, TF over GST control) with HSF1; 1.22 fold enrichment (6-mer frequency, TF over GST control) with SPIC; 1.17 fold enrichment (6-mer frequency, TF over GST control) with ELF4; 1.22 fold enrichment (6-mer frequency, TF over GST control) with ELK4. The binding signal in the assay with ETV2 is 1.22 fold enrichment (6-mer frequency, TF over GST control); with ELF3, 1.16 fold enrichment (6-mer frequency, TF over GST control); in the assay with CRX, 1.49 fold enrichment (6-mer frequency, TF over GST control); with ETV1, 1.16 fold enrichment (6-mer frequency, TF over GST control).
Regarding TATCAT, the binding signal is 1.16 fold enrichment (6-mer frequency, TF over GST control) in the assay with FEV; 1.07 fold enrichment (6-mer frequency, TF over GST control) in the assay with ETV5; 1.16 fold enrichment (6-mer frequency, TF over GST control) with HSF1; 1.25 fold enrichment (6-mer frequency, TF over GST control) with SPIC; 1.21 fold enrichment (6-mer frequency, TF over GST control) with ELF4; 1.16 fold enrichment (6-mer frequency, TF over GST control) with ELK4. Moreover, the binding signal in the assay with ETV2 is 1.24 fold enrichment (6-mer frequency, TF over GST control); with ELF3, 1.11 fold enrichment (6-mer frequency, TF over GST control); with CRX it was 1.41 fold enrichment (6-mer frequency, TF over GST control); with ETV1, 1.13 fold enrichment (6-mer frequency, TF over GST control).
